Source: PubChem BioAssay (Tox21)
Inconclusive results are not listed. Activity calls are given as the source filed them. Calls follow the shape of the dose curve; as a rule, active = well fitted curve in the direction sought with a large enough effect in the repeat runs; inconclusive = weak or mixed curves; inactive = no such curve, though single readings can be large; an effect the other way counts as inactive or inconclusive.

Key:
[1] = A CellTox Green Cytotoxicity Assay to monitor cytotoxicity in HEK293 cells - 40 hour (AID 1224871); also: nearly all actives have a fitted effect of over 45% in size
Procedure, shortened: (§1)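 Dead-cell fluorescence measured kinetically: asymmetric cyanine dye, HEK293, 600 cells/well, 5 h settle, 23 nL cpd/DMSO, 37 C, reads 0–40 h every 8 h.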

[2] = qHTS RealTime-Glo MT Cell Viability Assay in HEK293 cells - 16 hour (AID 1224872); also: top concentration of the series differs between compounds; nearly all actives have a fitted effect of over 50% in size
Procedure, shortened: (§2)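 Homogeneous bioluminescent viability format in HEK293 cells (600 cells/well). Following 5 h at 37 C/5% CO2, 23 nL compound was pintooled; the signal was measured repeatedly during 40 h incubation.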

[3] = qHTS RealTime-Glo MT Cell Viability Assay in HepG2 cells - 8 hour (AID 1224873); also: nearly all actives have a fitted effect of over 55% in size
Procedure, shortened: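 Real-time viability: cells seeded at 600 per well together with NanoLuc and cell-permeant prosubstrate, compounds added after 5 h incubation. Luminescence tracked at 0, 8, 16, 24, 32 and 40 h of exposure.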

[4] = qHTS RealTime-Glo MT Cell Viability Assay in HEK293 cells - 40 hour (AID 1224874); conditions: RealTime-Glo luminescence; max response: hits give low values; also: nearly all actives have a fitted effect of over 50% in size
Procedure, shortened: (§3)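 600 HEK293 cells per well, dispensed already mixed with RealTime-Glo MT reagents. Compound dosing came 5 h later. The same wells were read for luminescence at 0, 8, 16, 24, 32 and 40 h of exposure at 37 C.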

[5] = A CellTox Green Cytotoxicity Assay to monitor cytotoxicity in HEK293 cells - 24 hour (AID 1224875); also: series mostly up to about 77 µM; nearly all actives have a fitted effect of over 45% in size
Procedure, shortened: as §1

[6] = A CellTox Green Cytotoxicity Assay to monitor cytotoxicity in HepG2 cells - 16 hour (AID 1224876); also: nearly all actives have a fitted effect of over 45% in size
Procedure, shortened: (§4)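 First, HepG2 cells (600/well) mixed with reagent were plated; second, after 5 h at 37 C they received compounds via pintool; third, fluorescence was measured at 0 h through 40 h at 8 h intervals.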

[7] = qHTS RealTime-Glo MT Cell Viability Assay in HepG2 cells - 32 hour (AID 1224877); also: nearly all actives have a fitted effect of over 55% in size
Procedure, shortened: (§5)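 Cell number in HepG2 cultures estimated from NanoLuc luminescence generated by metabolic reduction of a prosubstrate by living cells. The homogeneous, nonlytic format allowed repeated reads at 0, 8, 16, 24, 32 and 40 h of compound exposure.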

[8] = A CellTox Green Cytotoxicity Assay to monitor cytotoxicity in HepG2 cells - 24 hour (AID 1224878); also: nearly all actives have a fitted effect of over 45% in size
Procedure, shortened: as §4

[9] = A CellTox Green Cytotoxicity Assay to monitor cytotoxicity in HepG2 cells - 40 hour (AID 1224879); also: nearly all actives have a fitted effect of over 40% in size
Procedure, shortened: as §4

[10] = qHTS RealTime-Glo MT Cell Viability Assay in HEK293 cells - 0 hour (AID 1224880)
Procedure, shortened: as §3

[11] = A CellTox Green Cytotoxicity Assay to monitor cytotoxicity in HEK293 cells - 32 hour (AID 1224881); also: nearly all actives have a fitted effect of over 40% in size
Procedure, shortened: as §1

[12] = A CellTox Green Cytotoxicity Assay to monitor cytotoxicity in HepG2 cells - 0 hour (AID 1224882); also: nearly all actives have a fitted effect of over 35% in size
Procedure, shortened: as §4

[13] = A CellTox Green Cytotoxicity Assay to monitor cytotoxicity in HepG2 cells - 32 hour (AID 1224883); also: nearly all actives have a fitted effect of over 50% in size
Procedure, shortened: as §4

[14] = A CellTox Green Cytotoxicity Assay to monitor cytotoxicity in HEK293 cells - 8 hour (AID 1224884); also: nearly all actives have a fitted effect of over 35% in size
Procedure, shortened: as §1

[15] = qHTS RealTime-Glo MT Cell Viability Assay in HepG2 cells - 16 hour (AID 1224885); also: nearly all actives have a fitted effect of over 50% in size
Procedure, shortened: as §5

[16] = qHTS RealTime-Glo MT Cell Viability Assay in HEK293 cells - 24 hour (AID 1224886)
Procedure, shortened: as §2

[17] = qHTS RealTime-Glo MT Cell Viability Assay in HEK293 cells - 8 hour (AID 1224887)
Procedure, shortened: as §3

[18] = qHTS RealTime-Glo MT Cell Viability Assay in HepG2 cells - 0 hour (AID 1224889); also: nearly all actives have a fitted effect of over 50% in size
Procedure, shortened: as §5

[19] = A CellTox Green Cytotoxicity Assay to monitor cytotoxicity in HepG2 cells - 8 hour (AID 1224890); also: nearly all actives have a fitted effect of over 45% in size
Procedure, shortened: as §4

[20] = A CellTox Green Cytotoxicity Assay to monitor cytotoxicity in HEK293 cells - 16 hour (AID 1224888); also: nearly all actives have a fitted effect of over 35% in size
Procedure, shortened: as §1
% is scaled to controls: 0 for no effect and ±100 for the full control effect.

O=C(O)c1ccc2[nH]cc(CCCCN3CC=C(c4ccccc4)CC3)c2c1
inactive: Potency [1] | Potency [2] | Potency [3] | max response [4] -1.51% | Potency [5] | Potency [6] | Potency [7] | Potency [8] | Potency [9] | outcome [10] | Potency [11] | outcome [12] | Potency [13] | Potency [14] | Potency [15] | Potency [16] | Potency [17] | Potency [18] | Potency [19]

C=CC1CC=CCC1 (centres undefined)
inactive: Potency [1] | Potency [2] | Potency [3] | max response [4] 3.23% | Potency [5] | Potency [6] | Potency [7] | Potency [8] | Potency [9] | outcome [10] | Potency [11] | outcome [12] | Potency [13] | Potency [14] | Potency [15] | Potency [16] | Potency [17] | Potency [18] | Potency [19]

COC(=O)C(c1ccccc1)C1CCCCN1 (centres undefined)
inactive: Potency [1] | Potency [2] | Potency [3] | max response [4] 2.03% | Potency [5] | Potency [6] | Potency [7] | Potency [8] | Potency [9] | outcome [10] | Potency [11] | outcome [12] | Potency [13] | Potency [14] | Potency [15] | Potency [16] | Potency [17] | Potency [19]

CCOP(=O)(OCC)OP(=O)(OCC)OCC
inactive: Potency [1] | Potency [2] | Potency [3] | max response [4] 5.24% | Potency [5] | Potency [6] | Potency [7] | Potency [8] | Potency [9] | outcome [10] | Potency [11] | outcome [12] | Potency [13] | Potency [14] | Potency [15] | Potency [16] | Potency [17] | Potency [20] | Potency [18] | Potency [19]

ClCCOCOCCCl
inactive: Potency [1] | Potency [2] | Potency [3] | max response [4] -5.52% | Potency [5] | Potency [6] | Potency [7] | Potency [8] | Potency [9] | outcome [10] | Potency [11] | outcome [12] | Potency [13] | Potency [14] | Potency [15] | Potency [16] | Potency [17] | Potency [20] | Potency [18] | Potency [19]

CCC1(c2ccccc2)C(=O)NC(=O)NC1=O
inactive: Potency [1] | Potency [2] | Potency [3] | max response [4] 17.3% | Potency [5] | Potency [6] | Potency [7] | Potency [8] | Potency [9] | outcome [10] | Potency [11] | outcome [12] | Potency [13] | Potency [14] | Potency [15] | Potency [16] | Potency [17] | Potency [20] | Potency [18] | Potency [19]

O=[N+]([O-])c1ccc(CBr)cc1
inactive: Potency [1] | Potency [2] | Potency [3] | max response [4] 12.7% | Potency [5] | Potency [6] | Potency [7] | Potency [8] | Potency [9] | outcome [10] | Potency [11] | outcome [12] | Potency [13] | Potency [14] | Potency [15] | Potency [16] | Potency [17] | Potency [20] | Potency [18] | Potency [19]

CC(Cl)(Cl)[N+](=O)[O-]
inactive: Potency [1] | Potency [2] | Potency [3] | max response [4] 2.41% | Potency [5] | Potency [6] | Potency [7] | Potency [8] | Potency [9] | outcome [10] | Potency [11] | outcome [12] | Potency [13] | Potency [14] | Potency [15] | Potency [16] | Potency [17] | Potency [20] | Potency [18] | Potency [19]

COC(=O)c1c(C(F)F)nc(C(F)(F)F)c(C2=NCCS2)c1CC(C)C
inactive: Potency [1] | Potency [2] | Potency [3] | max response [4] -16.3% | Potency [5] | Potency [6] | Potency [7] | Potency [8] | Potency [9] | outcome [10] | Potency [11] | outcome [12] | Potency [13] | Potency [14] | Potency [15] | Potency [16] | Potency [17] | Potency [18] | Potency [19]

Clc1cccc(N2CCNCC2)c1
inactive: Potency [1] | Potency [2] | Potency [3] | max response [4] 8.54% | Potency [5] | Potency [6] | Potency [7] | Potency [8] | Potency [9] | outcome [10] | Potency [11] | outcome [12] | Potency [13] | Potency [14] | Potency [15] | Potency [16] | Potency [17] | Potency [18] | Potency [19]

C[C@@H]1CN(C2CCC(C#N)(c3ccc(F)cc3)CC2)CC[C@]1(C(=O)O)c1ccccc1 (some centres undefined)
inactive: Potency [1] | Potency [2] | Potency [3] | max response [4] 2.36% | Potency [5] | Potency [6] | Potency [7] | Potency [8] | Potency [9] | outcome [10] | Potency [11] | outcome [12] | Potency [13] | Potency [14] | Potency [15] | Potency [16] | Potency [17] | Potency [20] | Potency [18] | Potency [19]

OCCBr
inactive: Potency [1] | Potency [2] | Potency [3] | max response [4] 13.1% | Potency [5] | Potency [6] | Potency [7] | Potency [8] | Potency [9] | outcome [10] | Potency [11] | outcome [12] | Potency [13] | Potency [14] | Potency [15] | Potency [16] | Potency [17] | Potency [20] | Potency [18] | Potency [19]

CNCC(=O)c1ccc(O)c(O)c1
inactive: Potency [1] | Potency [2] | Potency [3] | max response [4] 2.09% | Potency [5] | Potency [6] | Potency [7] | Potency [8] | Potency [9] | outcome [10] | Potency [11] | outcome [12] | Potency [13] | Potency [14] | Potency [15] | Potency [16] | Potency [17] | Potency [20] | Potency [18] | Potency [19]

Cc1cnc[nH]1
inactive: Potency [1] | Potency [2] | Potency [3] | max response [4] -2.47% | Potency [5] | Potency [6] | Potency [7] | Potency [8] | Potency [9] | outcome [10] | Potency [11] | outcome [12] | Potency [13] | Potency [14] | Potency [15] | Potency [16] | Potency [17] | Potency [20] | Potency [18] | Potency [19]
